Bioassay records: PubChem BioAssay, National Center for Advancing Translational Sciences (NCATS)
Pf growth 48h: P. falciparum growth inhibition at 48 hours (one generation). P. falciparum luciferase growth in erythrocytes, 48 h. Potency, µM (top dose mostly 28.7 µM), for the others: top-dose activity change, negative = inhibition, hits mostly inhibitors. hit rate 5.9% among 310,000. AID 504832; further: potency means the concentration at half of the fitted maximal effect
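Growth was read as firefly luciferase luminescence after a 48 h, 37 C, 5% CO2 exposure of compounds to reporter-bearing P. falciparum cultures (0.1% parasitemia, 2% hematocrit final) in Albumax-supplemented RPMI 1640.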
Pf growth 96h: P. falciparum growth inhibition at 96 hour, primary screen for plastid delayed-death inhibitors. P. falciparum luciferase reporter growth, 96 h. Potency, µM (top dose mostly 28.7 µM), without a hit: at the top dose activity change, negative = inhibition, usual class: inhibitors. hit rate 6.9% among 320,000. AID 504834; further: potency means the concentration at half of the fitted maximal effect
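Delayed-death screen, second-generation endpoint: infected erythrocytes, 2% hematocrit, 0.05% parasitemia final; 96 hours at 37 C, 5% CO2; luciferase detection reagent; luminescence decrease equals reduced growth.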
MARV entry inh: inhibitors of Marburg virus binding or cell entry | Marburg virus pseudotyped entry inhibition, cell reporter | Potency, µM (highest dose often 37.8 µM), inactives show top-dose activity change, negative = inhibition, hits mostly inhibitors | hit rate 1.8% among 300,000 | AID 540276; calls by dose curve; tested in HEK293 cells; further: potency means the concentration at half of the fitted maximal effect
HCV inh: blocks hepatitis C virus | Huh7.5.1 HCVcc-Cre infection, luciferase reporter, 44 h | hit rate 3.4% among 340,000 | Potency, µM (highest dose often 41.8 µM), for the others: at the top dose activity change, negative = inhibition, usual class: inhibitors; further: potency means the concentration at half of the fitted maximal effect
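After 44 h co-culture of compound, cells and HCVcc-Cre (~0.5 moi), substrate is added for 15 min at room temperature and luciferase measured over 15 sec. Cells were seeded at 1,000/well and pre-cultured 4 h.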
HCMV antiviral: inhibitors of human cytomegalovirus; AID 1259415; hit rate 4.5% among 410,000; HFF cells, HCMV-luciferase reporter, 72 h; active compounds read low; activity change, negative = inhibition, % at 57.5 µM; in the data active means activity change below about -60%; inconclusive means no clear call, values can overlap the other calls; inactive means above about -39%
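Human foreskin fibroblasts infected with luciferase-reporter HCMV at MOI 1 PFU/cell, compounds at two doses. Luciferase measured 72 h post infection; normalized to buffer-only basal and Salinomycin (10uM) controls.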
LASV entry inh: Lassa virus entry inhibition. Lassa virus pseudotype entry inhibition, cell reporter. Potency, µM (titrated, usually from 37.9 µM), inactives show at the top dose activity change, negative = inhibition, most hits filed as inhibitors. hit rate 1.2% among 300,000; calls by dose curve; tested in HEK293 cells; further: potency means the concentration at half of the fitted maximal effect; nearly all actives have a fitted effect of over 50% in size
Starred values were filed as active, the others as inactive; [ ] = remark or other dose. This is a sample that favours compounds with a hit; in the whole collection about 14% have one here. Unless noted, the call rests on the fitted dose curve; in most records, active means well fitted inhibition curve with a large enough effect; inconclusive means small, poorly fitted or top-dose-only effect, or another doubt; inactive means no such curve, though single readings can be large or run the other way. On the % scale 0 is the no-effect control and ±100 the full control effect.

How did Cc1ccc(/C=N/Nc2cc(C)nc(N3CCOCC3)n2)cc1 do in these assays?
Pf growth 48h: 30%; Pf growth 96h: -1%; MARV entry inh: inconclusive; HCV inh: -30%; HCMV antiviral: -7; LASV entry inh: 14%

Results for COc1ccc(Cc2nnc(-c3ccccc3)o2)cc1 ?
Pf growth 48h: 118%; Pf growth 96h: 12µM*; MARV entry inh: 5%[46.1 µM]; HCV inh: 3%; HCMV antiviral: 19; LASV entry inh: 1%[46.1 µM]

How did COc1cccc(C2CC(c3ccc(F)cc3)Nc3nc(N)nn32)c1 (stereo not drawn) do in these assays?
Pf growth 48h: 0%; Pf growth 96h: 1%; HCV inh: 8%; HCMV antiviral: 0

How did Cc1ccc(S(=O)(=O)NCc2ccncc2)cc1C do in these assays?
Pf growth 48h: -4%; Pf growth 96h: inconclusive; MARV entry inh: inconclusive; HCV inh: 2.2µM*; HCMV antiviral: -68*; LASV entry inh: inconclusive

How did CCCSCCCNC(=O)C1CCN(C(=O)c2cc3sccc3n2C)CC1 do in these assays?
MARV entry inh: 6%[46.1 µM]; HCMV antiviral: -4

How did CCOc1ccc(N(CC)C(=O)COc2cc(=O)n(CC)c3ccccc23)cc1 do in these assays?
Pf growth 48h: inconclusive; Pf growth 96h: inconclusive; MARV entry inh: -17%; HCV inh: inconclusive; HCMV antiviral: -95*; LASV entry inh: -27%

What do the screens show for `O=c1ccc2cc3ccoc3c(O)c2o1`?
HCV inh: 1µM*; HCMV antiviral: 23

How did O=C(Nc1cccc(Oc2ccccc2)c1)c1ccc(-n2cncn2)c2ccoc12 do in these assays?
HCMV antiviral: 10

Results for Cc1ccc(Cl)cc1N1CCN(C(=O)c2cc3ccc4cccnc4c3[nH]2)CC1 ?
HCMV antiviral: -70*; LASV entry inh: inconclusive

What do the screens show for `CC1(C(=O)NCc2ccco2)Cc2c(-c3ccc(C(N)=O)cc3)ccnc2O1` (stereo not drawn)?
HCMV antiviral: -38

What do the screens show for `Cc1ccc(NC(=O)c2cc3nc(-c4ccc5c(c4)OCO5)cc(C(F)(F)F)n3n2)cc1Cl`?
MARV entry inh: -13%[46.1 µM]; HCMV antiviral: 16; LASV entry inh: -12%[46.1 µM]

Results for O=C(Nc1nc(-c2cccs2)cs1)c1ccc(Cl)cc1 ?
Pf growth 48h: -3%; MARV entry inh: inconclusive; HCV inh: inconclusive; HCMV antiviral: 3; LASV entry inh: inconclusive

Results for CC(C)CON=C1C[C@@H](O)[C@@H](O)[C@@H]2[C@H]3C(=O)N(C[C@@H]4CCCO4)C(=O)[C@@H]3CC[C@H]12 ?
MARV entry inh: -10%[14.2 µM]

What do the screens show for `COC(=O)[C@]1(C)N[C@H](CN(C)S(=O)(=O)c2ccc(OC(F)(F)F)cc2)[C@@H]2C(=O)N(C)C(=O)[C@@H]21`?
HCV inh: 9%; HCMV antiviral: 9

Results for CCc1ccc2nc(N(Cc3cccnc3)C(C)=O)sc2c1 ?
HCMV antiviral: 105; LASV entry inh: 13%[46.1 µM]

What do the screens show for `CCn1cc([N+](=O)[O-])c(C(=O)N2N=C3/C(=C/c4cccs4)CCCC3C2c2cccs2)n1` (stereo not drawn)?
Pf growth 48h: inconclusive; Pf growth 96h: inconclusive; MARV entry inh: -28%; HCV inh: 10µM*; HCMV antiviral: 43; LASV entry inh: inconclusive

Results for CCOc1ccc(NC(=O)CSc2nc3c(oc4ccccc43)c(=O)n2-c2ccccc2C)cc1 ?
MARV entry inh: inconclusive; HCMV antiviral: -82*

What do the screens show for `Cc1cc(=O)c2cc(C(=O)c3ccccc3)ccc2[nH]1`?
Pf growth 48h: 13µM*; Pf growth 96h: inconclusive; HCV inh: -22%; HCMV antiviral: inconclusive

What do the screens show for `Cc1cc(=O)n2[nH]cc(-c3ccccc3)c2n1`?
Pf growth 48h: 1%; Pf growth 96h: 9.3µM*; MARV entry inh: inconclusive; HCV inh: 1%; HCMV antiviral: 3; LASV entry inh: 25%

What do the screens show for `CCc1ccc(S(=O)(=O)Nc2cc(SCC(=O)O)c(O)c3ccccc23)cc1`?
Pf growth 48h: 7.4µM*; Pf growth 96h: inconclusive; MARV entry inh: inconclusive; HCV inh: inconclusive; HCMV antiviral: 63; LASV entry inh: inconclusive

What do the screens show for `S=C(NCc1ccco1)N1CCN(c2nc(-c3ccc(Cl)cc3)cs2)CC1`?
Pf growth 48h: -20%; Pf growth 96h: -62%; MARV entry inh: inconclusive; HCV inh: inconclusive; HCMV antiviral: -74*; LASV entry inh: inconclusive

Results for O=C(Cc1ccc(Cl)cc1)Nc1cc(S(=O)(=O)N2CCOCC2)ccc1N1CCCC1 ?
Pf growth 48h: -45%; Pf growth 96h: 0%; MARV entry inh: inconclusive; HCV inh: -16%; HCMV antiviral: inconclusive; LASV entry inh: -27%

Results for OCC1(Cc2cccc(Cl)c2)CCCN(Cc2cn[nH]c2C2CCCCC2)C1 (stereo not drawn) ?
Pf growth 48h: 12µM*; Pf growth 96h: 8%; HCV inh: -1%; HCMV antiviral: -27

Results for COc1ccc(-n2nc(C(=O)NCC(=O)NCCC3=CCCCC3)c3ccccc3c2=O)cc1OC ?
Pf growth 48h: inconclusive; Pf growth 96h: 9.3µM*; MARV entry inh: -14%[46.1 µM]; HCV inh: inconclusive; HCMV antiviral: -7; LASV entry inh: inconclusive

Results for CCCNC(=O)C1CCN(S(=O)(=O)c2ccc3c(c2)CCCN3C(C)=O)CC1 ?
HCMV antiviral: 6; LASV entry inh: 2%[46.1 µM]

Results for NC1(CO)COC(c2ccccc2)OC1 (stereo not drawn) ?
HCMV antiviral: -28

Results for CC1(C)Cc2nc3nc(SCC(=O)NCc4ccccc4)n(-c4ccccc4)c(=O)c3cc2CO1 ?
Pf growth 48h: -15%; Pf growth 96h: inconclusive

What do the screens show for `COc1ccccc1N1CCN(S(=O)(=O)c2cc(C(=O)Nc3ccc(Oc4ccccc4)cc3)ccc2F)CC1`?
HCMV antiviral: -67*; LASV entry inh: inconclusive

How did CC(CCc1ccccc1)NC(C)C(O)c1ccc(O)cc1 (stereo not drawn) do in these assays?
Pf growth 48h: inconclusive; Pf growth 96h: 1.9µM*; MARV entry inh: inconclusive; HCV inh: inconclusive; HCMV antiviral: -36; LASV entry inh: -27%

Results for Cc1nn(CC(=O)N(CC(C)C)C2CCS(=O)(=O)C2)c(C)c1[N+](=O)[O-] (stereo not drawn) ?
MARV entry inh: 3%; HCV inh: 2%; HCMV antiviral: 9; LASV entry inh: -6%
